Measurements as given in PubChem BioAssay AID1626 (SRMLSC, 2009).
Hit rate of the full screen: of about 220,000 compounds, about 2,000 (0.91%) were called active. Not shown: some 2% with an inconclusive outcome. A selection follows. Measured potencies and affinities stand elsewhere. Unmarked numbers belong to inactive results. Rule as the data show it: inconclusive = inhibition above about 80% without an active follow-up result; inactive = below that; test concentration not stated here.

Assay: M. tuberculosis H37Rv growth inhibitors, H37Rv strain (AID 1626);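 also: bacteria incubated seven days before Alamar blue readout; 0% = bacteria only wells and 100% = bacteria with antibiotic wells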
Settings: stronger effect = higher value, concentration not given here

Q: Which inhibition does the source give for `Cc1onc(-c2ccccc2)c1C(=O)NNC(=S)NC(=O)/C=C/c1cccs1` here?
A: 5.26%

Q: With `O=C(N/N=C/c1cc([N+](=O)[O-])ccc1O)C1CC1` as the compound, how does the inhibition read?
A: 9.15%

Q: Which inhibition does the source give for `Cc1nn(-c2ccc(F)cc2)c2sc(C(=O)OC3CCOC3=O)cc12` (configuration not stated) here?
A: -1.05%

Q: For `Cc1ccc(S(=O)(=O)Nc2ccc3c(c2)nc(C)n3C)cc1`, which inhibition is on record?
A: 2.7%

Q: For `COc1ccc(/C=C2/CCc3ccccc3C2=O)cc1OC`, which inhibition is on record?
A: 5.56%

Q: With `CNc1ccc(/C=C2\COc3ccccc3C2=O)cc1[N+](=O)[O-]` as the compound, how does the inhibition read?
A: 10.8%

Q: For `COc1cc(/C=C2\COC/C(=C\c3cc(OC)c(OC)c(OC)c3)C2=O)cc(OC)c1OC`, which inhibition is on record?
A: 21.1%

Q: Which inhibition does the source give for `COc1ccc(/C=C2\Cc3ccccc3C2=O)cc1OC` here?
A: 4.06%

Q: With `COc1cc(/C=C2/CC/C(=C/c3ccc(O)c(OC)c3)C2=O)ccc1O` as the compound, how does the inhibition read?
A: -0.8%

Q: For `O=C1/C(=C/c2cccs2)COc2ccccc21`, which inhibition is on record?
A: 4.75%

Q: Which inhibition does the source give for `CCC(C)NC(=O)CSc1nc2ccccc2c(=O)n1CCCC(=O)NCC1CCCO1` (configuration not stated) here?
A: -0.9%

Q: For `Cc1nn(Cc2ccccc2)c(Cl)c1C(=O)OCC#N`, which inhibition is on record?
A: 2.96%

Q: With `Cc1cccc(NC(=O)CSc2ccc(C(N)=O)cc2[N+](=O)[O-])c1C` as the compound, how does the inhibition read?
A: -7.31%

Q: With `O=C(O)CCC(=O)Nc1ccccc1C(=O)NCc1ccco1` as the compound, how does the inhibition read?
A: -1.28%

Q: For `Cc1ccc(NC(=S)N/N=C2/CCCCc3ccccc32)cc1`, which inhibition is on record?
A: -0.29%

Q: Which inhibition does the source give for `COc1ccc2nc(NC(=O)CSc3nnc(-c4ccoc4C)n3C)sc2c1` here?
A: 0.74%

Q: For `COCCOC(=O)c1c(NC(=O)CN2CCc3ccccc32)sc(C(N)=O)c1C`, which inhibition is on record?
A: 6.77%

Q: With `CCn1cc(C(=O)O)c(=O)c2cnc(N3CCN(C(=S)Nc4ccccc4C(F)(F)F)CC3)nc21` as the compound, how does the inhibition read?
A: -8%

Q: For `O=C(O)C(Cc1c[nH]c2ccccc12)N1Cc2ccccc2C1=O` (configuration not stated), which inhibition is on record?
A: -8.14%

Q: With `CC(C)CNC(=O)NC1C(NC(=O)NCC(C)C)N(C)C(=O)N1C` (configuration not stated) as the compound, how does the inhibition read?
A: -2.11%

Q: Which inhibition does the source give for `O=C(Nc1ccc(N2CCOCC2)cc1)c1cc2c(s1)CCCC2` here?
A: -7.27%

Q: With `COc1ccc2nc(/N=C\N(C)C)sc2c1` as the compound, how does the inhibition read?
A: 5.98%

Q: Which inhibition does the source give for `COc1ccc2nc(N=Nc3c(O)ccc4ccccc34)sc2c1` here?
A: 13.7%

Q: With `CC(C)(C)C(=O)NNC(=O)c1cc2sccc2s1` as the compound, how does the inhibition read?
A: 13.2%

Q: With `CCCS/C(N)=N/N=C/c1ccccc1O` as the compound, how does the inhibition read?
A: 4.15%

Q: Which inhibition does the source give for `CCOc1ccccc1C(=O)N1CCN(C(c2ccccc2)c2ccccc2)CC1` here?
A: 0.97%

Q: With `CC(=O)c1ccccc1OCC(O)CN1CCN(CCN2C(=O)c3cccc4cccc(c34)C2=O)CC1` (configuration not stated) as the compound, how does the inhibition read?
A: 39.8%
